Results published in PubChem BioAssay (NCATS).
Values joined by “and” are separate entries in the source; they are usually repeats but may differ in a detail not shown here. Identical values can stand only once. Results filed as inconclusive are left out. Active and inactive are the calls of the source. Unless noted, the call rests on the fitted dose curve; in most records, active means well fitted curve in the direction sought with a large enough effect; inconclusive means small, poorly fitted or top-dose-only effect, or another doubt; inactive means no such curve, though single readings can be large; an effect the other way counts as inactive or inconclusive.

Key:
[1] = Cellular Toxicity (caspase-3) NIH 3T3 (AID 666); conditions: NIH 3T3 caspase-3 activation, apoptosis/toxicity; series mostly up to 92.2 µM;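 further: caspase signal read after 16 h compound exposure; 0% = DMSO basal and 100% = 100 µM tamoxifen stimulation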
How it was run: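 Mouse NIH 3T3 fibroblasts (1000 cells/well) were treated with compound for 16 hr at 37°C in complete medium; caspase-3/7 activity was read by Caspase-Glo luminescence. Normalized to DMSO and 100 uM tamoxifen; AC50 from Hill fits.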

[2] = Cellular Toxicity (caspase-3) Renal Proximal Tubule (AID 667); conditions: renal proximal tubule cells; at 91.7 µM (top of the series) unless noted;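 further: cells exposed to compound for 16 hours at 37 °C before detection; 0% = DMSO basal and 100% = 10 µM staurosporine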
How it was run: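 Freshly isolated primary rat kidney proximal tubule cells, 1000/well, treated 16 hr at 37 °C, then Caspase-Glo 3/7 luminescence after 1 hr. Normalized to DMSO and 10 uM staurosporine; AC50 from Hill fit.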

[3] = target: Cytochrome P450 3A4 (Homo sapiens) (UniProt P08684); experiment: qHTS Assay for Activators of Cytochrome P450 3A4 (AID 885); conditions: recombinant CYP3A4, Luciferin-PPXE luminescence, 60 min; series mostly up to 57.1 µM; further: nearly all actives have a fitted effect of over 65% in size
How it was run: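 20nM CYP3A4 + 25uM Luciferin-PPXE (=KM), 200mM KPO4; cpd 10 min RT; NADPH regen, 60 min RT; stop w/ detection buffer, 20 min; luminescence. Normalized to 57 uM ketoconazole.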

[4] = target: Cytochrome P450 3A4 (Homo sapiens) (UniProt P08684); experiment: qHTS Assay for Inhibitors and Substrates of Cytochrome P450 3A4 (AID 884); conditions: recombinant CYP3A4, Luciferin-PPXE luminescence; series mostly up to 57.1 µM; further: nearly all actives have a fitted effect of over 50% in size; further: potency means the concentration at half of the fitted maximal effect
How it was run: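 20 nM human CYP3A4 with 25 uM Luciferin-PPXE (at KM) in 200 mM KPO4, preincubated 10 min with compound; NADPH regeneration started a 60 min RT reaction. Luciferin detected by luminescence, normalized to 57 uM ketoconazole as full inhibition.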

[5] = Confirmation and Secondary Assay for Modulators of Hemoglobin Beta Chain Splicing at IVS2 654 locus (AID 910); conditions: HeLa EGFP-654 splicing reporter, GFP fluorescence, 48 h; series mostly up to 46.1 µM;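 further: HeLa cells stably carrying EGFP split by mutant beta-globin IVS2-654 intron; per-well total GFP intensity by laser scanning cytometry after 2-day treatment; % of control where 0% means no effect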
How it was run: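 Readout: per-well total peak green fluorescence (488 nm ex, 500–520 nm em) from objects 5–250 µm, reflecting correct splicing of an EGFP-654 reporter. Compounds were applied for 2 days at 37 °C to overnight-plated HeLa EGFP-654 cells; controls were DMSO and 500 nM IVS2-654 PNA.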

[6] = target: Guanine nucleotide-binding protein G(i) subunit alpha-1 (Homo sapiens) (UniProt P63096); experiment: qHTS Assay for Inhibitors of RGS12 GoLoco Motif Activity (Green Fluorophore) (AID 879); conditions: Galphai1/FITC-RGS12 GoLoco peptide, fluorescence polarization; series mostly up to 57.1 µM; further: potency means the concentration at half of the fitted maximal effect
How it was run: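 Fluorescence polarization assay: 50 nM Gαi1 with 10 nM FITC-labeled RGS12 GoLoco peptide in 10 mM Tris pH 7.5, 150 mM NaCl, 0.1 mM GDP, 0.05% NP40, 10 min at room temperature with compound.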

[7] = target: Cytochrome P450 2C9 (Homo sapiens) (UniProt P11712); experiment: qHTS Assay for Inhibitors and Substrates of Cytochrome P450 2C9 (AID 883); conditions: recombinant CYP2C9, luciferin-H luminescence, 60 min; series mostly up to 57.1 µM; further: nearly all actives have a fitted effect of over 60% in size; further: potency means the concentration at half of the fitted maximal effect
How it was run: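 Luminescent read-out of deoxyluciferin hydroxylation, normalized to 57uM sulphaphenazole (AC100). Reaction: 10nM enzyme, 100uM Luciferin-H (equal to KM), 25mM KPO4, 10 min compound preincubation, then 60 min with NADPH regeneration, both at 37C.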

[8] = qHTS Assay for Identification of Small Molecule Antagonists for NFkB Signaling Pathway (AID 895; active means well fitted inhibition curve with a large enough effect in the signal ratio, with a control signal flat, not every such curve was filed as active; the % refers to the signal ratio; further: on the % scale 0 is the no-effect control and ±100 the full control effect); conditions: NFkB beta-lactamase reporter cells, FRET ratio 460/530; series mostly up to 38.3 µM
How it was run: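 Beta-lactamase reporter read-out (460 and 530 nm emission ratio, 405 nm excitation, 2 hrs substrate loading RT) after 5 hr stimulation with 10 pM TNF alpha in compound-treated NFkB-bla ME-180 cells in low-serum medium.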

[9] = qHTS Assay for Identification of Small Molecule Agonists for Thrombopoietin (TPO) Signaling Pathway (AID 917); conditions: TPO signaling pathway reporter cells, agonist qHTS; series mostly up to 38.5 µM; further: on the % scale 0 is the no-effect control and ±100 the full control effect
How it was run: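 Murine Ba/F3 cells expressing human TPO receptor and GPIIb-promoter luciferase, IL-3-starved overnight, given compound plus TPO at 26 pM (EC50). After 24 h at 37 C, 5% CO2, luminescence read.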

[10] = qHTS Assay for Identification of Small Molecule Agonists for Hypoxia Response Element Signaling Pathway (AID 914; active means well fitted activation curve with a large enough effect in the signal ratio, with a control signal flat, not every such curve was filed as active; the % refers to the signal ratio; further: % of control where 0% means no effect); conditions: ME-180 (cervical carcinoma) HRE-bla reporter, beta-lactamase ratio, CoCl2, 17 h; hits give high values
How it was run: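 Read-out: CCF4 FRET ratio of 460nm to 530nm emission (excitation 405nm) after 2.5 hours at room temperature, taken from HRE-bla ME-180 cells that had been exposed to compound and EC50 CoCl2 for 17 hours.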

Sequence of Cytochrome P450 2C9 (Homo sapiens) (P11712 whole entry, looked up): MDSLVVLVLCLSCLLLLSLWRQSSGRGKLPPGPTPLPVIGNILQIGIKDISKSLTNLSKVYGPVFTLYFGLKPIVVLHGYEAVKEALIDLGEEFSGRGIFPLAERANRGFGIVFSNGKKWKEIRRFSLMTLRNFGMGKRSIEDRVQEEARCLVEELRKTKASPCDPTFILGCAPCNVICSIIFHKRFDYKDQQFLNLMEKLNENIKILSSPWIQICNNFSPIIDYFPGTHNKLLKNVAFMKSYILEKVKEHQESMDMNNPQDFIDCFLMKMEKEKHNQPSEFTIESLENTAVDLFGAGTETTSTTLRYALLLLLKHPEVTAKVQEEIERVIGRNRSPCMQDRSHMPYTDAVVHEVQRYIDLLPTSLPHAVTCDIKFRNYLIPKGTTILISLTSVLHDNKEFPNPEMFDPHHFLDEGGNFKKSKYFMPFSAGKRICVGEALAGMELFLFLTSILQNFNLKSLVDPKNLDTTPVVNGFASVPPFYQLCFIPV
Sequence of Guanine nucleotide-binding protein G(i) subunit alpha-1 (Homo sapiens) (P63096 whole entry, looked up): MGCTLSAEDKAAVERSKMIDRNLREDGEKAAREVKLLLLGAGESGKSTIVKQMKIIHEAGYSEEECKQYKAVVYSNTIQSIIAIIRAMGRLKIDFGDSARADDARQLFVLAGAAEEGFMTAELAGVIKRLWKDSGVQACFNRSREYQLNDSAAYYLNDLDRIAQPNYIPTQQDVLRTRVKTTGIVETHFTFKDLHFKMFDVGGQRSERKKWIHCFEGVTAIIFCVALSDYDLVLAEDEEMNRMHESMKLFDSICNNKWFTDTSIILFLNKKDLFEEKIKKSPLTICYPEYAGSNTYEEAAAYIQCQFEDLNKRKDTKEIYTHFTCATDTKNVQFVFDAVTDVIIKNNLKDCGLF
Sequence of Cytochrome P450 3A4 (Homo sapiens) (P08684 whole entry, looked up): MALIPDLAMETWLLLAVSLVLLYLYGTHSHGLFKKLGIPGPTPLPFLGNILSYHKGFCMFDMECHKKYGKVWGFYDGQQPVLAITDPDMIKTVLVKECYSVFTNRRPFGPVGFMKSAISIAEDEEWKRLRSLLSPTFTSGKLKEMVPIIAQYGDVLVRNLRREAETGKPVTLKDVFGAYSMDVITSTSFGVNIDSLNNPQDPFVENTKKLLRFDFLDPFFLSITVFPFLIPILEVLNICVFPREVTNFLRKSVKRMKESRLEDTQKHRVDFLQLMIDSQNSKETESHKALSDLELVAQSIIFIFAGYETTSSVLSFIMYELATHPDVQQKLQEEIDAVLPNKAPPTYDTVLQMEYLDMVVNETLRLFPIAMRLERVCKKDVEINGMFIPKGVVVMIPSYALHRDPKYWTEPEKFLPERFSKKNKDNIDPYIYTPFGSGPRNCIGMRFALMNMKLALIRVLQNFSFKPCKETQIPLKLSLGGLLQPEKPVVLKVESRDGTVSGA

O=C1C2CC=CCC2C(=O)N1SC(Cl)(Cl)Cl (centres undefined)
inactive: Potency [1] | caspase-3 activation [2] -14.4% and -19.5% | outcome [3]

[O]=[Cr](=[O])([OH])[O][Cr](=[O])(=[O])[OH]
inactive: Potency [4]
active: caspase-3 activation [2] 101%

C[C@H]1CC[C@@H]2[C@@H](C)[C@H]3[C@H](C[C@H]4[C@@H]5CC=C6CC(O[C@@H]7O[C@H](CO)[C@H](O)[C@H](O[C@@H]8O[C@H](CO)[C@@H](O)[C@H](O)[C@H]8O)[C@H]7O[C@H]7O[C@@H](C)[C@H](O)[C@@H](O)[C@H]7O)CC[C@]6(C)[C@H]5CC[C@]34C)N2C1 (some centres undefined)
inactive: Potency [1] | caspase-3 activation [2] 5.75% | Potency [4]

O=Cc1ccco1
inactive: Potency [1] | caspase-3 activation [2] -8.6% [at 91.7 µM, primary cells freshly taken from rat, solvent-only wells 0%, staurosporine 100%] | Potency [4]

O=C1CCO1
inactive: Potency [1] | caspase-3 activation [2] -9.04% [at 91.7 µM, primary cells freshly taken from rat, solvent-only wells 0%, staurosporine 100%] | Potency [4] | outcome [5]

O=c1c2ccccc2[se]n1-c1ccccc1
active: Potency [6] 12.6 µM | Potency [7] 1 µM and 79.4 nM | Potency [4] 3.98 µM and 25.1 µM
inactive: outcome [3]

CC(C)(C)c1cc(O)ccc1O
inactive: Potency [1] | caspase-3 activation [2] -12.4% and -3.67% | Potency [4]

ClCC1CO1 (centres undefined)
inactive: Potency [1] | caspase-3 activation [2] 0.815% [at 91.7 µM, primary cells freshly taken from rat, solvent-only wells 0%, staurosporine 100%] | Potency [4]

[Cl-].[Cl-].[Hg+2]
inactive: Potency [1] | caspase-3 activation [2] -16% | outcome [5]

Clc1ccccc1Cl
inactive: Potency [1] | caspase-3 activation [2] 5.14% [at 91.7 µM, primary cells freshly taken from rat, solvent-only wells 0%, staurosporine 100%] | Potency [4]

CCCCCl
inactive: Potency [1] | caspase-3 activation [2] 1.64% [at 91.7 µM, primary cells freshly taken from rat, solvent-only wells 0%, staurosporine 100%] | Potency [4]

O=C(O)C(Cl)(Cl)Cl
inactive: Potency [1] | caspase-3 activation [2] -2.66% and 2.21% | Potency [4]

CC(C)Nc1ccc(Nc2ccccc2)cc1
inactive: Potency [1] | caspase-3 activation [2] 11.6% [at 91.7 µM, primary cells freshly taken from rat, solvent-only wells 0%, staurosporine 100%] | outcome [3]

O=C1C=CC(=O)C=C1
inactive: Potency [1] | caspase-3 activation [2] 4.64% | Potency [6] | Potency [7] | Potency [4] | Potency [8] | Potency [9]

O=[N+]([O-])c1ccccc1
inactive: Potency [1] | caspase-3 activation [2] 0.615% | Potency [4]

CCOC(=O)c1ccccc1C(=O)OCC
inactive: Potency [1] | caspase-3 activation [2] 7.7% and 0.83% | Potency [4]

O=C/C=C/c1ccccc1
inactive: Potency [1] | caspase-3 activation [2] 0.729% and 4.55% | Potency [4]

ClC(Cl)(Cl)Cl
inactive: Potency [1] | caspase-3 activation [2] 5.92% and -10.1% | Potency [4]

CC(C)CCON=O
inactive: Potency [1] | caspase-3 activation [2] -0.158% | Potency [4]

O=[N+]([O-])c1ccc(F)c([N+](=O)[O-])c1
inactive: Potency [1] | caspase-3 activation [2] -20.3% | Potency [4]

S=C=S
inactive: Potency [1] | caspase-3 activation [2] 4.15% [at 91.7 µM, primary cells freshly taken from rat, solvent-only wells 0%, staurosporine 100%] | Potency [4]

O=CC=O
inactive: Potency [1] | caspase-3 activation [2] -5.02% [at 91.7 µM, primary cells freshly taken from rat, solvent-only wells 0%, staurosporine 100%] | Potency [4]

COC1=CC(=O)O[C@@H](/C=C/c2ccccc2)C1
inactive: Potency [1] | caspase-3 activation [2] -6.32% | Potency [4]

CCCCCCCCOC(=O)c1ccccc1C(=O)OCCCCCCCC
inactive: Potency [1] | caspase-3 activation [2] -2.49% | Potency [4]

N[C@@H](Cn1oc(=O)[nH]c1=O)C(=O)O
inactive: Potency [6] | outcome [3] | Potency [9]

N#CCCN
inactive: Potency [6] | Potency [8] | activation [10] 19.4% | Potency [9]
